Outcome and AC50 data for nine compounds are collected here from PubChem BioAssay (EPA / NIEHS).

“And” between values parts separate entries of the source, which are not always exact repeats. Equal values may be shown once. Results filed as inconclusive are left out. The source made the active and inactive calls. The calls were made as follows, unless noted: active = hit-call score of the fitted dose curve at least 0.9, where 1 is the maximum; inconclusive = response in the unintended direction; inactive = score below 0.9.

Experiment [1] can be described thus: TOX21_p53_BLA_p2_viability: Viability Assessment in the Tox21 HCT-116 p53 Agonism Beta-lactamase Assay, Phase 2 (AID 2283591).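 Also: actives lower the ATP signal meaning cytotoxicity.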 Summed up:
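Cytotoxicity readout: CellTiter-Glo ATP luminescence, 30 min at room temperature, after the beta-lactamase read. Cells were HCT116 exposed 16 h at 37C to compounds pin-transferred at 217-fold dilution from DMSO stocks.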

Experiment [2] addresses Cellular tumor antigen p53 (Homo sapiens) (UniProt P04637). Description: TOX21_p53_BLA_p2_ratio: Tox21 HCT-116 p53 Agonism Beta-lactamase Assay, Ratio, Phase 2 (AID 2283592). Summed up: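 First, HCT116 reporter cells settle for 5 h at 37C. Next, DMSO compound solutions are pinned in (217-fold dilution) and left 16 h. Finally, CCF4-AM substrate is loaded 2 h at room temperature and the 460/530 nm ratio read.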

Experiment [3] is described as follows: TOX21_p53_BLA_p3_viability: Viability Assessment in the Tox21 HCT-116 p53 Agonism Beta-lactamase Assay, Phase 3 (AID 2283593).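 Also: cells exposed to compound for 16 h before reading.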 Put shortly:
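Cellular ATP was quantified by CellTiter-Glo luminescence, read after 30 min at room temperature. Beforehand, HCT116 cells (4000/well) received compound 5 h post-seeding, 217-fold diluted from DMSO, then incubated 16 h at 37C.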

Experiment [4] concerns the target Cellular tumor antigen p53 (Homo sapiens) (UniProt P04637). Description: TOX21_p53_BLA_p3_ratio: Tox21 HCT-116 p53 Agonism Beta-lactamase Assay, Ratio, Phase 3 (AID 2283596). Summed up: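 Cells were seeded at 4000/well, rested 5 h at 37C, then dosed with DMSO compound solutions (217-fold dilution) for 16 h. CCF4-AM substrate was loaded for 2 h at room temperature, and the 460/530 nm emission ratio was fitted for gain of signal versus DMSO.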

The nature of experiment [5]: TOX21_p53_BLA_p4_viability: Viability Assessment in the Tox21 HCT-116 p53 Agonism Beta-lactamase Assay, Phase 4 (AID 2283597).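 Also: hits lower the luminescence signal meaning cytotoxicity.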 Summed up: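 4000 HCT116 cells per well; 5 h attachment; compounds from DMSO, 217-fold dilution; 16 h at 37C. Then CCF4-AM, 2 h RT, followed by CellTiter-Glo, 30 min RT, luminescence. Decrease = cytotoxicity.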
Experiment [6] deals with Cellular tumor antigen p53 (Homo sapiens) (UniProt P04637). Description: TOX21_p53_BLA_p5_ratio: Tox21 HCT-116 p53 Agonism Beta-lactamase Assay, Ratio, Phase 5 (AID 2283599). Put shortly: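 Beta-lactamase reporter ratio (blue 460 nm over green 530 nm, 405 nm excitation) after 2 h CCF4-AM loading, in HCT-116 cells exposed 16 h at 37 C to compounds pinned at 217-fold dilution. Increases relative to DMSO baseline scored.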

Experiment [7] can be described thus: TOX21_p53_BLA_p5_viability: Viability Assessment in the Tox21 HCT-116 p53 Agonism Beta-lactamase Assay, Phase 5 (AID 2283600). Put shortly: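 Decreased CellTiter-Glo luminescence denotes lost viability. Exposure: 16 h at 37C, 5% CO2, with compounds from DMSO stocks diluted 217-fold in wells of 4000 cells.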
For experiment [8], the target named is Cellular tumor antigen p53 (Homo sapiens) (UniProt P04637). Description: TOX21_p53_BLA_p4_ratio: Tox21 HCT-116 p53 Agonism Beta-lactamase Assay, Ratio, Phase 4 (AID 2283601). Summed up:
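Signal is the blue/green (460nm/530nm) ratio of cleaved versus uncleaved CCF4-AM substrate, read after 2 h substrate loading. Cells were HCT116 carrying the p53-responsive beta-lactamase reporter, dosed 16 h at 37C, 5% CO2; CellTiter-Glo measured in parallel.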

A short description of experiment [9]: CCTE_Harrill_HTTr_Viability_MCF7: CCTE's 6-hour Cell Viability Assessment for the High-Throughput Transcriptomics (HTTr) Platform, in MCF-7 cells cultured in DMEM + 10% fetal bovine serum, Harrill Lab (AID 2284010; active = hit-call score of the fitted dose curve at least 0.9, where 1 is the maximum; inactive = score below 0.9). Summed up: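 Read-out is propidium iodide gain of signal by high-content imaging, reflecting membrane integrity loss. Measurements are taken 6 h after dosing, eight concentrations per chemical, with DMSO serving as baseline for bidirectional curve fitting.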

Experiment [10] is described as follows: CCTE_Harrill_HTTr_Apoptosis_MCF7: CCTE's 6-hour Apoptosis Assessment for the High-Throughput Transcriptomics (HTTr) Platform, in MCF-7 cells cultured in DMEM + 10% fetal bovine serum, Harrill Lab (AID 2284011; active = hit-call score of the fitted dose curve at least 0.9, where 1 is the maximum; inactive = score below 0.9). Put shortly:
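MCF-7 cells in DMEM + 10% FBS exposed 6 h to chemicals over an eight-point dilution series. Caspase-3/7 activation imaged by high-content CellEvent Green staining; fitted bidirectionally versus DMSO.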

Experiment [11] has as its target Thyroid hormone receptor alpha (Rattus norvegicus) + Thyroid hormone receptor beta (Rattus norvegicus) (UniProt P18113+P63059). The experiment can be described thus: TOX21_TR_LUC_GH3_Antagonist_Followup: Tox21 GH3 Thyroid Hormone Receptor Antagonism Luciferase Follow-Up Assay (AID 2283942). Summed up: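 Loss of T3-driven (1.0 nM final) reporter activity in GH3 cells was read by ONE-Glo luminescence after 24 h incubation at 37C; 15-point compound series spanned 92 uM to 5nM final, 1,500 cells/well.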

Experiment [12] concerns the target THRB (gene 7068) (UniProt P10828). The experiment can be described thus: TOX21_TRB_BLA_Antagonist_Followup_ratio: Tox21 Thyroid Hormone Receptor beta Antagonism Beta-lactamase (BLA) Follow-Up Assay, Ratio (AID 2283958). Summed up: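 Cells were plated and allowed to attach for 5 h, then dosed with compounds in DMSO at 11 concentrations for 18 h at 37C. Beta-lactamase reporter activity was measured via CCF4-AM FRET as the 460:530 nm ratio.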

The nature of experiment [13]: TOX21_TRB_BLA_Antagonist_Followup_viability: Viability Assessment in the Tox21 Thyroid Hormone Receptor beta Antagonism Beta-lactamase (BLA) Follow-Up Assay (AID 2283961). Put shortly:
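HEK293T cells with GAL4-human TRβ LBD and UAS-bla reporter, 3,000 cells/well in 2% charcoal-stripped FBS medium; 11-point concentrations in triplicate, 18 h at 37C. Viability from ATP by CellTiter-Glo luminescence, 30 min RT, same plates.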

The nature of experiment [14]: TOX21_TR_RXR_BLA_Antagonist_Followup_viability: Viability Assessment in the Tox21 Thyroid Hormone Receptor beta Retinoid X Receptor alpha (RXRa) Antagonism Beta-lactamase (BLA) Follow-Up Assay (AID 2283979). Put shortly:
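Follow-up compounds (11 concentrations, triplicate) were incubated 16 h at 37C/5% CO2 with HEK293T RXRa-bla cells seeded at 2,500/well in charcoal-stripped-serum medium. ATP content by CellTiter-Glo luminescence gave viability; curves fitted in both directions against DMSO.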

Experiment [15] deals with THRB (gene 7068) (UniProt P10828). The experiment can be described thus: TOX21_TRB_COA_Antagonist_Followup_ratio: Tox21 Thyroid Hormone Receptor beta Antagonism through Coactivator Recruitment Follow-Up Assay, Ratio (AID 2283967). Put shortly: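 Coactivator recruitment to the GST-tagged TRb ligand-binding domain (5.0 nM) was read as the 520/495 nm TR-FRET ratio, using 200 nM fluorescein SRC-2 peptide and 2 nM terbium anti-GST. Scaled between DMSO and T3 wells; loss of signal fitted.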
Sequence of THRB (gene 7068) (P10828 whole entry, looked up, the tested form may be a part): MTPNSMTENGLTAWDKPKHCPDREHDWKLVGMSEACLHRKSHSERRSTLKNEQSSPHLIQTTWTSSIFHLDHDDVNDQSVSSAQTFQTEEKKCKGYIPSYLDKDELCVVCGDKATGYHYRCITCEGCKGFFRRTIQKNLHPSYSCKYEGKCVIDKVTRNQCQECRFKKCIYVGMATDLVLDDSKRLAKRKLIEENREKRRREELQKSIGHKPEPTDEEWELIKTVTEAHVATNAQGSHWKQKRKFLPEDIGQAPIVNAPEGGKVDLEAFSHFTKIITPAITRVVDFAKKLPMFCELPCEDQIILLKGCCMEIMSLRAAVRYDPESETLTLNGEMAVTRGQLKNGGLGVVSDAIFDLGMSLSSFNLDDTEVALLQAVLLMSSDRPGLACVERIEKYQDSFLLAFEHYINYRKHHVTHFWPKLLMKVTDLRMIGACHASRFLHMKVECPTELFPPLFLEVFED

Sequence of Cellular tumor antigen p53 (Homo sapiens) (P04637 whole entry, looked up): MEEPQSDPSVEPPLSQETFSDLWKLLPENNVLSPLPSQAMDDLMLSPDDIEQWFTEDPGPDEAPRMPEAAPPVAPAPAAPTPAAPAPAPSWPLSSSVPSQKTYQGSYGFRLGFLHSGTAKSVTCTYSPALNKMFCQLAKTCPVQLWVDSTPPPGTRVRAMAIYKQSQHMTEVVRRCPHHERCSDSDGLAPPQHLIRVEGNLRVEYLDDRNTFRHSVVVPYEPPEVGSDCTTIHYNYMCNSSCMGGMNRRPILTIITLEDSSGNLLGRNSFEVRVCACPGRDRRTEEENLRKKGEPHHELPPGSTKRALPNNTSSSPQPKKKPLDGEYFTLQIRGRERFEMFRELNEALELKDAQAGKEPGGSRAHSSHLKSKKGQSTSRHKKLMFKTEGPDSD

Take `NNc1nncc2ccccc12`: the outcome in experiment [1], in [2], in [3], in experiment [4], in experiment [5] and in [6] was inactive. Besides, the outcome in experiment [7], in [8], in [9] and in experiment [10] was inactive.
One may read the AC50 as the concentration giving half of the maximal activity seen. On to `Cc1cc(Nc2ccc(O)cc2)ccc1N`, for which the compound was called inactive in experiment [1], in [2], in [5], in experiment [6] and in experiment [8]. The AC50 in experiment [3] is 46.7 µM (active); in [4] it was 41.2 µM (active).
As for `C[n+]1c2cc(N)ccc2cc2ccc(N)cc21` (tested in a mixture with another compound), the outcome in experiment [1], in experiment [3], in experiment [5], in experiment [7] and in experiment [13] was inactive. The AC50 in experiment [2] was 11.6 µM (active); in experiment [4], 9.45 µM (active); in experiment [6], 9.47 µM (active); in experiment [8], 6.18 µM (active); in [11], 18.2 µM (active); in the experiment with THRB (gene 7068) [12] it was 36 µM (active). Besides, the AC50 in experiment [14] is 16.5 µM (active).
Regarding `Oc1c(I)cc(I)c2cccnc12`, the AC50 was 10.6 µM (active) in [1], 9.75 µM (active) in experiment [3] and 23 µM (active) in [5]. In addition, the result in experiment [2], in experiment [4], in [6], in [7], in [8] and in experiment [11] was inactive. The outcome (in the experiment with THRB (gene 7068) [12]; in experiment [13]; in [14]) was inactive.
Take `OC[C@@H](O)[C@H](O)[C@H](O)[C@@H](O)CO`: the compound was classed as inactive in experiment [1], in experiment [2], in [3], in [4], in [5] and in experiment [6]. In addition, the result in experiment [8] was inactive.
`O=C(c1ccccc1)c1cc(Cl)ccc1O`: the outcome in [1], in [2], in [3], in experiment [4], in experiment [5] and in [6] was inactive. Further, the outcome in experiment [8] was inactive.
`COC(=O)Nc1nc2ccc(Sc3ccccc3)cc2[nH]1`: the compound was called inactive (in [1]; in experiment [3]; in [5]; in [7]; in experiment [13]; in the experiment with THRB (gene 7068) [15]). The call in [14] was inactive. Moreover, the concentration at half-maximal activity (AC50) in experiment [2] was 99.9 nM (active) and 139 nM (active); in experiment [4], 163 nM (active) and 98.8 nM (active); in experiment [6], 161 nM (active) and 97.3 nM (active); in experiment [8] it was 122 nM (active) and 96.1 nM (active); with THRB (gene 7068) [12], 0.868 µM (active).
For `CC1(C)S[C@@H]2[C@H](NC(=O)[C@H](N)c3ccc(O)cc3)C(=O)N2[C@H]1C(=O)O`, the compound was called inactive in [1], in experiment [2], in experiment [3], in experiment [4], in [5] and in experiment [6]. Moreover, the outcome in [7] and in experiment [8] was inactive.
On to `CCCCCCNC(=O)n1cc(F)c(=O)[nH]c1=O`, for which the AC50 is 0.709 µM (active) in experiment [1]; 0.77 µM (active) in [2]; 1.26 µM (active) in experiment [3]; 2.57 µM (active) in [4]; 3.62 µM (active) in [5]; 2.87 µM (active) in experiment [6]. For the same compound, the AC50 in experiment [7] is 1.02 µM (active); in experiment [8], 2.24 µM (active); in experiment [11] it was 12 µM (active). The call (in experiment [13]; in the experiment with THRB (gene 7068) [15]; in experiment [14]) was inactive.
